Holding throughout (experiment): yeast three-hybrid, YBZ-1, SC-Leu-His + 0.5 mM 3-AT, 4 days
Conditions in all cases: tags: N-Gal4 AD-HA kept; label: inside an RPR1-promoter hybrid RNA with tandem MS2 sites; ssRNA

In one assay the target is PUM1 PUF domain R3-LFS (Homo sapiens, UniProt Q14671 828-1176, C935L;R936F;Q939S). The procedure, abridged:
(§1)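 Repeat regions from input (SC-Leu) and selection (SC-Leu-His + 0.5 mM 3-AT) plates were PCR-amplified and Illumina-sequenced after four days of growth. The cells were strain YBZ-1 with a LexA–MS2 coat fusion and a HIS3 reporter, co-expressing Pumilio-1 PUF domain libraries and matching RNA elements from a centromeric plasmid. The interaction score is the log change in variant frequency from input to selection, taken in log2 with a pseudocount of 1 for absent variants.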

Another assay addresses PUM1 PUF domain R3-VWC (Homo sapiens, UniProt Q14671 828-1176, C935V;R936W;Q939C). In short, it runs like this:
as §1

Another assay deals with PUM1 PUF domain R3-WCS (Homo sapiens, UniProt Q14671 828-1176, C935W;R936C;Q939S). The procedure, abridged: as §1
The target of another assay is PUM1 PUF domain R5-RNI (Homo sapiens, UniProt Q14671 828-1176, C1007R;R1008N;Q1011I). The procedure, abridged:
as §1

The next assay concerns the target PUM1 PUF domain R2-EWS (Homo sapiens, UniProt Q14671 828-1176, N899E;Y900W;Q903S). The procedure, abridged: as §1
A further assay concerns the target PUM1 PUF domain R4-VNT (Homo sapiens, UniProt Q14671 828-1176, N971V;H972N;Q975T). In short, it runs like this: as §1
In a further assay the target is PUM1 PUF domain R4-DFI (Homo sapiens, UniProt Q14671 828-1176, N971D;H972F;Q975I). The procedure, abridged:
as §1

Another assay concerns the target PUM1 PUF domain R4-EYQ (Homo sapiens, UniProt Q14671 828-1176, N971E;H972Y). The procedure, abridged:
as §1

The target of the next assay is PUM1 PUF domain R4-SNV (Homo sapiens, UniProt Q14671 828-1176, N971S;H972N;Q975V). In short, it runs like this: as §1
In the next assay the target is PUM1 PUF domain R7-GCG (Homo sapiens, UniProt Q14671 828-1176, S1079G;N1080C;E1083G). The procedure, abridged: as §1
Sequence of PUM1 PUF domain R7-GCG (Q14671 828-1176 S1079G/N1080C/E1083G): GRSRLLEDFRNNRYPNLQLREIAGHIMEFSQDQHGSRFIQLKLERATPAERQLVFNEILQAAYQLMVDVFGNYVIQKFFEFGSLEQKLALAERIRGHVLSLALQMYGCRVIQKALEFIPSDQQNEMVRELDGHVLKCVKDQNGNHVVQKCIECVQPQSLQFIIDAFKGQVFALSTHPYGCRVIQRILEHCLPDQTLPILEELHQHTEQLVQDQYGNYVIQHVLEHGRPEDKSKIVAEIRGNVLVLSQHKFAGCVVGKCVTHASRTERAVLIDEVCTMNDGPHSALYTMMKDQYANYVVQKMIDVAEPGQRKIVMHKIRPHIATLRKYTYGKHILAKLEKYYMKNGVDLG
The target in another assay is PUM1 PUF domain R7-QSR (Homo sapiens, UniProt Q14671 828-1176, S1079Q;N1080S;E1083R). In short, it runs like this: as §1
A further assay has as its target PUM1 PUF domain R4-TPE (Homo sapiens, UniProt Q14671 828-1176, N971T;H972P;Q975E). In short, it runs like this: as §1
The next assay concerns the target PUM1 PUF domain R3-ASE (Homo sapiens, UniProt Q14671 828-1176, C935A;R936S;Q939E). In short, it runs like this:
as §1

The next assay has as its target T1, PUM1 PUF domain R6-MYG (Homo sapiens, UniProt Q14671 828-1176, N1043M;Q1047G).
T1 sequence: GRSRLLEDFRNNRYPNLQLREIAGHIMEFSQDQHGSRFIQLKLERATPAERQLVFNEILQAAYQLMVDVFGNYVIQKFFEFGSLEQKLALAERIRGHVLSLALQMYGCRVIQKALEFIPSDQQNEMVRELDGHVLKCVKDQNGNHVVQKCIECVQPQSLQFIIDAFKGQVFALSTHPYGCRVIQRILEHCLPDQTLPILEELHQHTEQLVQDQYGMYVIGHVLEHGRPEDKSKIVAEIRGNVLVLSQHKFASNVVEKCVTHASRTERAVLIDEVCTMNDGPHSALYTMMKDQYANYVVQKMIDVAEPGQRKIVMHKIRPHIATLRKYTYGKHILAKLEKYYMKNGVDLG
In short, it runs like this:
as §1

The next assay deals with PUM1 PUF domain R8-KFR (Homo sapiens, UniProt Q14671 828-1176, N1122K;Y1123F;Q1126R). The procedure, abridged:
as §1

A further assay addresses PUM1 PUF domain R3-ASY (Homo sapiens, UniProt Q14671 828-1176, C935A;R936S;Q939Y). The procedure, abridged:
as §1

A further assay deals with T2, PUM1 PUF domain R6-RWS (Homo sapiens, UniProt Q14671 828-1176, N1043R;Y1044W;Q1047S).
T2 sequence: T1 sequence with M216R, Y217W, G220S
The procedure, abridged:
as §1

Another assay concerns the target PUM1 PUF domain R8-LRK (Homo sapiens, UniProt Q14671 828-1176, N1122L;Y1123R;Q1126K). In short, it runs like this: as §1
The target of the next assay is PUM1 PUF domain R4-NRC (Homo sapiens, UniProt Q14671 828-1176, H972R;Q975C). In short, it runs like this:
as §1

The target of a further assay is PUM1 PUF domain R1-NWG (Homo sapiens, UniProt Q14671 828-1176, S863N;R864W;Q867G). In short, it runs like this:
as §1

Our source for the binding signal values is paper PMC8384837, “Expanding the binding specificity for RNA recognition by a PUF domain”.

Residue numbers refer to the chain shown, from its start.

Sequence of PUM1 PUF domain R4-VNT (Q14671 828-1176 N971V/H972N/Q975T): as the sequence (Q14671 828-1176 S1079G/N1080C/E1083G) above, with N144V, H145N, Q148T, G252S, C253N, G256E counted along it

On to “GGCUAGAACUAGUGGAUCCCCCGGCGCCCGGCGGCUCGAGCCCGGGUAAGUGUAAUUAGUCUGCAUGCCGCCGGGCGCCAUGCCUGCAGGUCGACUCUAGAAAACAUG”, for which the values for the binding signal in the assay with PUM1 PUF domain R3-LFS, with PUM1 PUF domain R3-VWC and in the assay with PUM1 PUF domain R3-WCS were 4.38 log2 enrichment (interaction score), 3.83 log2 enrichment (interaction score) and 1.01 log2 enrichment (interaction score), respectively.
As for “GGCUAGAACUAGUGGAUCCCCCGGCGCCCGGCGGCUCGAGCCCGGGUAAGUGUCAAUAGUCUGCAUGCCGCCGGGCGCCAUGCCUGCAGGUCGACUCUAGAAAACAUG”, in the assay with PUM1 PUF domain R5-RNI, the binding signal was 3.78 log2 enrichment (interaction score).
With “GGCUAGAACUAGUGGAUCCCCCGGCGCCCGGCGGCUCGAGCCCGGGUAAGUGUAAAGAGUCUGCAUGCCGCCGGGCGCCAUGCCUGCAGGUCGACUCUAGAAAACAUG”, the binding signal in the assay with PUM1 PUF domain R2-EWS was 4.8 log2 enrichment (interaction score).
Regarding “GGCUAGAACUAGUGGAUCCCCCGGCGCCCGGCGGCUCGAGCCCGGGUAAGUGUACAUAGUCUGCAUGCCGCCGGGCGCCAUGCCUGCAGGUCGACUCUAGAAAACAUG”, the binding signal in the assay with PUM1 PUF domain R4-VNT was 0.69 log2 enrichment (interaction score); in the assay with PUM1 PUF domain R4-DFI it was 3.24 log2 enrichment (interaction score); with PUM1 PUF domain R4-EYQ, 3.27 log2 enrichment (interaction score); in the assay with PUM1 PUF domain R4-SNV, 3.34 log2 enrichment (interaction score).
As to “GGCUAGAACUAGUGGAUCCCCCGGCGCCCGGCGGCUCGAGCCCGGGUAAGUUUAAAUAGUCUGCAUGCCGCCGGGCGCCAUGCCUGCAGGUCGACUCUAGAAAACAUG”, the results for the binding signal in the assay with PUM1 PUF domain R7-GCG and with PUM1 PUF domain R7-QSR were 3.64 log2 enrichment (interaction score) and 3.84 log2 enrichment (interaction score), respectively.
“GGCUAGAACUAGUGGAUCCCCCGGCGCCCGGCGGCUCGAGCCCGGGUAAGUGUAUAUAGUCUGCAUGCCGCCGGGCGCCAUGCCUGCAGGUCGACUCUAGAAAACAUG”: the binding signal is 2.54 log2 enrichment (interaction score) with PUM1 PUF domain R4-VNT, 3.03 log2 enrichment (interaction score) with PUM1 PUF domain R4-TPE and 3.72 log2 enrichment (interaction score) with PUM1 PUF domain R4-SNV.
Turning to “GGCUAGAACUAGUGGAUCCCCCGGCGCCCGGCGGCUCGAGCCCGGGUAAGUGUAAGUAGUCUGCAUGCCGCCGGGCGCCAUGCCUGCAGGUCGACUCUAGAAAACAUG”, the binding signal in the assay with PUM1 PUF domain R3-LFS is 6.56 log2 enrichment (interaction score); with PUM1 PUF domain R3-ASE, 4.6 log2 enrichment (interaction score); in the assay with PUM1 PUF domain R3-WCS, 2.96 log2 enrichment (interaction score).
Regarding “GGCUAGAACUAGUGGAUCCCCCGGCGCCCGGCGGCUCGAGCCCGGGUAAGUGUAAAUAGUCUGCAUGCCGCCGGGCGCCAUGCCUGCAGGUCGACUCUAGAAAACAUG”, the binding signal with PUM1 PUF domain R6-MYG is 4.1 log2 enrichment (interaction score); with PUM1 PUF domain R8-KFR it was 6.77 log2 enrichment (interaction score); with PUM1 PUF domain R3-ASY, 2.58 log2 enrichment (interaction score); with PUM1 PUF domain R3-LFS it was 3.98 log2 enrichment (interaction score); with PUM1 PUF domain R6-RWS it was 6.05 log2 enrichment (interaction score); in the assay with PUM1 PUF domain R8-LRK, 1.28 log2 enrichment (interaction score). In addition, the binding signal was 1.61 log2 enrichment (interaction score) with PUM1 PUF domain R4-EYQ, 1.05 log2 enrichment (interaction score) with PUM1 PUF domain R4-SNV and 3.78 log2 enrichment (interaction score) in the assay with PUM1 PUF domain R4-NRC.
For the sequence “GGCUAGAACUAGUGGAUCCCCCGGCGCCCGGCGGCUCGAGCCCGGGUAAGUGUAAAAAGUCUGCAUGCCGCCGGGCGCCAUGCCUGCAGGUCGACUCUAGAAAACAUG”, in the assay with PUM1 PUF domain R2-EWS, the binding signal is 6.34 log2 enrichment (interaction score).
“GGCUAGAACUAGUGGAUCCCCCGGCGCCCGGCGGCUCGAGCCCGGGUAAGCGUAAAUAGUCUGCAUGCCGCCGGGCGCCAUGCCUGCAGGUCGACUCUAGAAAACAUG”: the binding signal with PUM1 PUF domain R8-LRK is 2.19 log2 enrichment (interaction score).
Consider “GGCUAGAACUAGUGGAUCCCCCGGCGCCCGGCGGCUCGAGCCCGGGUAAGUGUAAAUUGUCUGCAUGCCGCCGGGCGCCAUGCCUGCAGGUCGACUCUAGAAAACAUG”, for which the binding signal in the assay with PUM1 PUF domain R1-NWG is 5.42 log2 enrichment (interaction score).
